We go through 40 compounds from PubChem BioAssay (Tox21).

Records with an inconclusive call do not appear. A call without a number means that no potency is given here. The source holds several records for some structures; these can differ, active in one and inactive in another. The source made the active and inactive calls. The call rests on the fitted dose curve.
Potency means the concentration at half of the fitted maximal effect.

In this assay the target is Progesterone receptor (Homo sapiens) (UniProt P06401). The assay can be described thus: qHTS assay to identify small molecule agonists of the progesterone receptor (PR) signaling pathway (AID 1346784). Further: nearly all actives have a fitted effect of over 30% in size. The following applies: PR-UAS-bla HEK293T, beta-lactamase FRET ratio, 16 h; series mostly up to 92.4 µM. The source says: U.S. Tox21 Program National Center for Advancing Translational Sciences [NCATS] NIH Chemical Genomics Center [NCGC] U.S. Environmental Protection Agency [EPA] National Institutes of Environmental Health Sciences [NIEHS] National Toxicology Program [NTP] U.S. Food and Drug Administration [FDA] […] Endocrine disrupting chemicals (EDCs) and their interactions with steroid hormone receptors like PR causes disruption of normal endocrine function. To identify the compounds that activate PR signaling, a PR-UAS-bla GripTite cell line i.e. PR-UAS-bla HEK 293T (Invitrogen, Carlsbad, CA, USA) containing a beta-lactamase reporter gene under the control of an Upstream Activator Sequence (UAS) was used to screen Tox21 10K compound library.
Chain of Progesterone receptor (Homo sapiens) (P06401 whole entry, looked up): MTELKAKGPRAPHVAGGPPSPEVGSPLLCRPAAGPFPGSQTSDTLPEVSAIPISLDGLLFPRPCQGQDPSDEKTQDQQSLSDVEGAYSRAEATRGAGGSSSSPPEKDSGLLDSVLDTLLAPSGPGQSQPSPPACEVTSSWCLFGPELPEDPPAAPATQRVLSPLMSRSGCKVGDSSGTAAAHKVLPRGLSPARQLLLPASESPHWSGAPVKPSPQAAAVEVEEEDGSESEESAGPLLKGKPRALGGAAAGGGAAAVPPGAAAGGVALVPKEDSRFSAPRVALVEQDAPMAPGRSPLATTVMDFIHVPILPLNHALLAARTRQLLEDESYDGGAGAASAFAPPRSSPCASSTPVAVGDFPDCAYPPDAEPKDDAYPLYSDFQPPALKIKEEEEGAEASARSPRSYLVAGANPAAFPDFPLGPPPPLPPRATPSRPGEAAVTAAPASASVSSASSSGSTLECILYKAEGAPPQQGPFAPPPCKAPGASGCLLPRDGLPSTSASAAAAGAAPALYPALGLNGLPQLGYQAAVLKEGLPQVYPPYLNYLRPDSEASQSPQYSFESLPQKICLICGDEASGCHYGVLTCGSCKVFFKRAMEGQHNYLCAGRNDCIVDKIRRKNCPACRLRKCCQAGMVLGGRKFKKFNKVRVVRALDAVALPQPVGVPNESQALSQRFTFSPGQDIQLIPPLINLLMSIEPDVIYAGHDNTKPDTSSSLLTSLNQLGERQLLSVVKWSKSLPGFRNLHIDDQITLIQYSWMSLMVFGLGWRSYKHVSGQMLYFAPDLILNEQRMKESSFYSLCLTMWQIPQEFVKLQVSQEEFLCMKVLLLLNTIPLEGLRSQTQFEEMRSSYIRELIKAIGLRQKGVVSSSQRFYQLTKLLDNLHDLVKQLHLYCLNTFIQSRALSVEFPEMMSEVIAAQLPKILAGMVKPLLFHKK
Tox21 Assay Protocol Summary: PR-UAS-bla HEK 293T cells were dispensed at 3,000 cells/5 uL of assay medium containing 2% charcoal stripped FBS per well into black wall/clear-bottom 1536-well plates using a Multidrop Combi (ThermoFisher Scientific, Waltham, MA) dispenser. After the assay plates were incubated at a 37C and 5% CO2 for 6hr, 23 nL of compounds dissolved in DMSO, positive controls or DMSO only was transferred to the assay plate by a Pintool station (Kalypsys, San Diego, CA). The plates were incubated at 37C and 5% CO2 for 16hr. Then 1 uL of LiveBLAzer B/G FRET substrate was added using a BioRAPTR FRD (Flying Reagent Dispenser, Aurora Discovery, San Diego, CA). After the plates were incubated at room temperature for 2 hours, fluorescence intensity was measured by an Envision plate reader (PerkinElmer, Shelton, CT).
On to `c1ccc2c(c1)CCNC2`, for which the Potency entry was “inactive”.

For `CCOC(=O)C(Cl)Cc1cc(-n2nc(C)n(C(F)F)c2=O)c(F)cc1Cl` (stereo not given), the Potency result is “inactive”.

Turning to `c1cncc([C@@H]2CCCCN2)c1`, the Potency entry is “inactive”. As to `O=C(O)C(Br)(Br)Br`, the Potency entry is “inactive”.

On to `Clc1cc2c(cc1Cl)Oc1cc(Cl)c(Cl)cc1O2`, for which the activation was 2.35% [at 0.349 µM] (inactive). On to `CC(C)(N)Cc1ccccc1Cl`, for which the Potency result is “inactive”. On the same count and under the same terms, in the case of `CC(C)NCC(O)c1ccc([N+](=O)[O-])cc1` (stereo not given) it was “inactive”. In the case of `Cc1ccc2c(c1)C1CN(C)CCC1N2` (stereo not given), the activation is -0.799% [at 19 µM] (inactive).

`ClC(Cl)(Cl)Cl`: the Potency entry is “inactive”. Turning to `NCCOS(=O)(=O)O`, the Potency entry is “inactive”.

On to `C=CCC1(C(C)CC)C(=O)NC(=O)NC1=O` (stereo not given), for which the Potency entry is “inactive”. On the same count and under the same terms, in the case of `O=C1C2CC=CCC2C(=O)N1SC(Cl)(Cl)Cl` (stereo not given) it was “inactive”; in that of `CCOC(=O)CC(SP(=S)(OC)OC)C(=O)OCC` (stereo not given), 1.37 µM (active) and inactive; in that of `CCOC(=O)C(SP(=S)(OC)OC)c1ccccc1` (stereo not given), “inactive”. On the same count and under the same terms, in the case of `COP(=O)(OC)O/C(C)=C/C(=O)N(C)C` it was “inactive”; in that of `CN1C(=O)COc2c(C(=O)NC3CN4CCC3CC4)cc(Cl)cc21` (stereo not given), “inactive”; in that of `Cc1cccc2sc3nncn3c12`, “inactive”. Same read-out and setting: in the case of `CCN[C@H](C)Cc1cccc(C(F)(F)F)c1` it was “inactive”; in that of `CCCN1CCC[C@@H]2Cc3[nH]ncc3C[C@H]21`, “inactive”; in that of `NNC(N)=O`, “inactive”. Regarding `CCN(CC)CCOC(=O)C(O)(c1ccccc1)c1ccccc1`, the Potency result was “inactive”. Still for that read-out and setting: the value for `CCOP(=S)(OCC)Oc1ccc(Cl)cc1Cl` was “inactive”.

Turning to `O=C(NC(O)C(Cl)(Cl)Cl)NC(O)C(Cl)(Cl)Cl` (stereo not given), the Potency entry was “inactive”. Same read-out and setting: the value for `O=P(O)(O)CN(CP(=O)(O)O)CP(=O)(O)O` was “inactive”. Still for that read-out and setting: the value for `CCN1CCCC1CNC(=O)C(O)(c1ccccc1)c1ccccc1` (stereo not given) was “inactive”; that for `C=C(Cl)CSC(=S)N(CC)CC` was “inactive”. In the case of `C=CC1(C)OC(=O)N(c2cc(Cl)cc(Cl)c2)C1=O` (stereo not given), the Potency result is “inactive”. In the case of `O=c1[nH]c2ccccc2n1C1CCNCC1`, the Potency entry was “inactive”.

With `CC(=O)OCC1=C(C(=O)O)N2C(=O)[C@@H](N)[C@H]2SC1`, the activation was 0.683% [at 19 µM] (inactive).

With `O=C(O)CBr`, the Potency result is “inactive”. The same measure, in the same setting: in the case of `O=C(CCl)NCO` it was “inactive”; in that of `C=CCN1CC[C@]23CCCC[C@H]2[C@H]1Cc1ccc(O)cc13`, “inactive”. Turning to `Cc1ccc2cc(C)ccc2c1`, the Potency entry was “inactive”. The same measure, in the same setting: the value for `CCOC(=O)NC(C)(C)Cc1ccc(Cl)cc1` was “inactive”; that for `CC(C)[C@]12CC(=O)[C@H](C)[C@H]1C2` was “inactive”. Still for that read-out and setting: the value for `C#CCOC(=O)/C=C(C)/C=C/CC(C)CCCC(C)C` (stereo not given) was “inactive”; that for `O=CCCl` was “inactive”.

In the case of `COc1ccc(CN2CCNCC2)c(OC)c1OC`, the Potency result was “inactive”.

In the case of `N=C(N)[Se]`, the Potency entry was “inactive”. For the compound `BrCc1ccc(Br)cc1`, the Potency result was “inactive”.
